Laboratory results reported in PubChem BioAssay AID1159580 (chemical genetic matrix, 2015).
Among all 5,500 compounds or so, about 2,000 (36%) were called active. Inconclusive results (about 18%) are left out. Cut-off read from the data, not from the text of the source: active = normalized growth mostly below about 0.91 (no sharp cut-off); inconclusive = no clear call, values can overlap the other calls; inactive = mostly above about 0.92. This is one part of the list.

Assay: chemical genetic growth profiling, strain panel (AID 1159580);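 note: tested at 20 µM; growth read once vehicle control cultures reached saturation at 30 °C; 1 = growth at the plate median or of vehicle wells; lower values mean less growth of the strain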
Settings: S. cerevisiae deletion strains, growth OD

Measured: normalized growth

CCCN1CCC[C@@H]2Cc3[nH]ncc3C[C@H]21
inactive: locus YAL013W, strain DEP1, hits give low values 0.989 | locus YAL040C, strain CLN3, hits give low values 1.02 | locus YCL061C, strain MRC1 (second series), hits give low values 1 | locus YDR363W, strain ESC2, hits give low values 1.01 | locus YER002W, strain NOP16, hits give low values 1.01 | locus YMR263W, strain SAP30, hits give low values 0.994 | locus YMR307W, strain GAS1, hits give low values 0.985 | locus YNL128W, strain TEP1, hits give low values 1.02 | locus YNL175C, strain NOP13, hits give low values 1 | locus YNL197C, strain WHI3, hits give low values 1.02 | locus YNL224C, strain SQS1, hits give low values 1.01 | locus YNL322C, strain KRE1, hits give low values 1.01 | locus YOR083W, strain WHI5 (second series), hits give low values 1.02

O=C(Oc1ccc2ccccc2c1C1SCCS1)c1ccc([N+](=O)[O-])o1
active: locus YHR030C, strain SLT2, hits give low values 0.698 | locus YLR113W, strain HOG1, hits give low values 0.702 | locus YPL256C, strain CLN2, hits give low values 0.807
inactive: locus YAR019C, strain CDC15, hits give low values 0.952 | locus YBL105C, strain PKC1, hits give low values 0.958 | locus YBR135W, strain CKS1, hits give low values 0.966 | locus YBR136W, strain MEC1, hits give low values 0.957 | locus YBR160W, strain CDC28, hits give low values 0.947 | locus YDL017W, strain CDC7, hits give low values 0.958 | locus YDL028C, strain MPS1, hits give low values 0.942 | locus YDL101C, strain DUN1, hits give low values 0.943 | locus YDL108W, strain KIN28, hits give low values 0.955 | locus YDL132W, strain cdc53, hits give low values 0.973 | locus YDL214C, strain PRR2, hits give low values 0.912 | locus YDR052C, strain DBF4, hits give low values 0.973 | locus YDR054C, strain cdc34, hits give low values 0.97 | locus YDR226W, strain ADK1, hits give low values 0.933 | locus YDR477W, strain SNF1, hits give low values 0.901 | locus YER123W, strain YCK3, hits give low values 0.907 | locus YER133W, strain GLC7, hits give low values 0.953 | locus YFL009W, strain cdc4, hits give low values 0.964 | locus YFL029C, strain CAK1, hits give low values 0.948 | locus YFR003C, strain YPI1, hits give low values 0.957 | locus YFR019W, strain FAB1, hits give low values 0.923 | locus YFR028C, strain CDC14, hits give low values 0.946 | locus YGR040W, strain KSS1, hits give low values 0.919 | locus YGR052W, strain FMP48, hits give low values 0.966 | locus YGR092W, strain DBF2, hits give low values 0.86 | locus YHR079C, strain IRE1, hits give low values 0.89 | locus YHR082C, strain KSP1, hits give low values 0.936 | locus YHR205W, strain SCH9, hits give low values 0.768 | locus YIL147C, strain SLN1, hits give low values 0.93 | locus YJL095W, strain BCK1, hits give low values 0.855 | locus YJL128C, strain PBS2, hits give low values 0.842 | locus YJL157C, strain FAR1, hits give low values 0.92 | locus YJR016C, strain ILV3, hits give low values 0.958 | locus YJR066W, strain TOR1 (second series), hits give low values 0.919 | locus YJR066W, strain TOR1, hits give low values 0.879 | locus YKL048C, strain ELM1, hits give low values 0.925 | locus YKL067W, strain YNK1, hits give low values 0.909 | locus YKL101W, strain HSL1, hits give low values 0.894 | locus YKL193C, strain SDS22, hits give low values 0.952 | locus YKL203C, strain TOR2, hits give low values 1.02 | locus YLR133W, strain CKI1, hits give low values 0.919 | locus YLR403W, strain SFP1, hits give low values 0.919 | locus YML070W, strain DAK1, hits give low values 0.907 | locus YMR001C, strain CDC5, hits give low values 0.94 | locus YMR205C, strain PFK2 (second series), hits give low values 0.938 | locus YMR277W, strain FCP1, hits give low values 0.937 | locus YNL006W, strain LST8, hits give low values 0.955 | locus YNL020C, strain ARK1, hits give low values 0.917 | locus YNL161W, strain CBK1, hits give low values 0.957 | locus YNL183C, strain NPR1, hits give low values 0.951 | locus YNL207W, strain RIO2, hits give low values 0.963 | locus YNL222W, strain SSU72, hits give low values 0.939 | locus YNL307C, strain MCK1 (second series), hits give low values 0.901 | locus YOL078W, strain AVO1, hits give low values 0.962 | locus YOL136C, strain PFK27, hits give low values 0.886 | locus YOR061W, strain CKA2, hits give low values 0.921 | locus YOR119C, strain RIO1, hits give low values 0.973 | locus YOR231W, strain MKK1, hits give low values 0.878 | locus YOR329C, strain SCD5, hits give low values 0.957 | locus YPL031C, strain PHO85, hits give low values 0.917 | locus YPL153C, strain RAD53, hits give low values 0.909 | locus YPL204W, strain HRR25, hits give low values 0.906 | locus YPL209C, strain IPL1, hits give low values 0.964 | locus YPR025C, strain CCL1, hits give low values 0.961 | locus YPR106W, strain ISR1, hits give low values 0.939 | locus YPR111W, strain DBF20, hits give low values 0.913 | strain NNK1, hits give low values 0.941 | strain TSCII, hits give low values 0.954
